# Compound activity from PubChem BioAssay.
# This is a sample that favours compounds with a hit; in the whole collection about 2.2% have one here.
# EWS-Fli block = inhibitors of EWS/Fli oncoprotein transcriptional activity; inhibition, % at 12.6 µM; 350,000 tested, 0.67% active; A673 NR0B1-luciferase reporter, viability-normalised;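 active = mean inhibition of at least 50% after viability correction, with every replicate also passing that limit; inconclusive = mean reaches 50% but only one of two replicates passes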;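 also: firefly luciferase signal divided by Alamar Blue viability fluorescence both relative to DMSO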
# LGR2 inh = blocks bursicon-induced cAMP signaling via Drosophila LGR2 | AID 720647 | HEK293 LGR2, CRE-luciferase, bursicon-stimulated, 4 h | 380,000 tested, 0.35% active | inhibition, % at 9.99 µM;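 active = drop in luminescence signal, shown as inhibition above about 50% in the replicate tests, limit read from the data, passing the limit was not always enough; inconclusive = probably only some replicates passing the limit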;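 also: agonist challenge used bursicon conditioned medium at about half maximal strength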
# PGC1a acetyl inh = lowers PGC1a acetylation signal in U2OS cells | AlphaScreen anti-acetyl-lysine; with virally co-expressed GCN5 acetyltransferase | inhibition, % at 15.6 µM | 350,000 tested, 0.17% active | AID 651687;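 active = every replicate shows inhibition of at least 40%; inconclusive = mean inhibition at least 40% but some replicate below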;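 also: 0% = neutral control wells and 100% = positive control wells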
# MITF TRPM1 inh = reduces MITF-dependent TRPM1 promoter luciferase signal; SK-MEL-5 TRPM1 promoter luciferase, 24 h; inhibition, % at 12.5 µM; 330,000 tested, 0.83% active; AID 488899;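 active = mean inhibition across replicates of 60% or more, whatever share of single replicates reaches that level; inconclusive = some that reach 60%, reason not given; inactive = mean inhibition across replicates below 60%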
# PAX8 reporter = inhibitors of PAX8 transcriptional activity in RMG-I cells; RMG-I TPO-luciferase reporter, SteadyGlo, 24 h; inhibition, % at 12.6 µM; 360,000 tested, 1.2% active; AID 652154;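 active = mean replicate inhibition at least 60% with every replicate also reaching 60%; inconclusive = only one of the two criteria is met; inactive = mean below 60% and not all replicates reaching 60%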;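 also: luciferase light reporting Pax8 driven TPO promoter activity; plate controls were median of neutral control wells for no effect and mitoxantrone controls for full effect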
# EBV LMP1 NFkB = inhibitors of Epstein-Barr LMP1-induced NF-kappaB reporter; LMP1-induced NF-kappaB luciferase reporter cells, luminescence; inhibition, % at 12.5 µM; 350,000 tested, 0.69% active; AID 504558; in the data active = inhibition above about 41%; inconclusive = no clear call, values can overlap the other calls;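 also: 0% = neutral control wells and 100% = reference inhibitor control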
# Starred values were filed as active, the others as inactive; ? = inconclusive; · = no result given.
SMILES,EWS-Fli block,LGR2 inh,PGC1a acetyl inh,MITF TRPM1 inh,PAX8 reporter,EBV LMP1 NFkB
CC(C)(C)OC(=O)N/N=C/c1cccn1-c1ccc([N+](=O)[O-])cc1,-10,-25,0,-6,-25,3
CC(C)[C@@H]1COCn2nncc2CC[C@H](Cc2ccccc2)C(=O)N1,4,2,·,·,-4,·
C[C@@H]1CN([C@@H](C)CO)C(=O)c2cc(NC(=O)Nc3cccc4ccccc34)ccc2O[C@H]1CN(C)S(=O)(=O)c1ccc(Cl)cc1,-8,7,1,·,·,·
COc1ccccc1-c1ccc(=O)n(CC(=O)NC2CCc3ccccc32)n1 (centres undefined),-8,-51,-4,-8,6,3
COc1cccc(NC(=O)C[C@H]2CC[C@@H]3[C@H](COc4ccc(NC(=O)C5CCCCC5)cc4C(=O)N3C)O2)c1,-8,-22,0,·,13,·
Cc1cccc(N2CCN(C(=O)c3[nH]c(C(F)(F)F)nc3-c3ccccc3)CC2)c1C,35,·,-28,·,77*,·
CC(=O)N1C[C@@H]2[C@H](c3ccccc31)[C@@H](CO)N2C(=O)CC1CC1,-4,3,-4,·,-6,·
C[C@@H]1CCCCO[C@H](CN(C)Cc2ccc(C(F)(F)F)cc2)[C@@H](C)CN([C@@H](C)CO)C(=O)c2cc(NC(=O)Cc3ccccc3)ccc2O1,-2,6,18,·,85*,·
CC(=O)c1ccc(N2CCC(C)CC2)c(F)c1,-24,·,·,-41,-34,1
C[C@@H]1CCCCO[C@H](CN(C)S(=O)(=O)c2ccc(Cl)cc2)[C@H](C)CN([C@@H](C)CO)C(=O)c2cc(NC(=O)Nc3ccc(F)cc3)ccc2O1,5,2,-8,·,70*,·
CCOc1cc(NCc2ccccc2)c2ncn(C(C)C)c2c1,2,-6,-10,0,77*,-50
O=C(NCCO)c1cc2ccccc2cc1O,·,·,6,8,·,15
CC(=O)Nc1cccc(-c2csc(N)n2)c1,3,13,·,-9,-10,4
COc1cc(C(=O)Nc2ccc(C)cc2)c2ccccc2n1,54*,-4,-2,37,33,2
CCOc1cc(-c2sc(Nc3ccccc3)n[n+]2C)ccc1OC,-2,-19,1,-6,-16,81*
COc1ccc(NC(=O)C(=O)NCC2CCCN2S(=O)(=O)c2ccc(C)cc2)cc1 (centres undefined),56*,-11,·,72*,104*,5
COc1ccc(S(=O)(=O)Nc2ccc3c(c2)CC(=O)N([C@@H](C)CO)C[C@@H](C)[C@H](CN(C)Cc2ccc(C(F)(F)F)cc2)O3)cc1,42,21,-9,·,111*,·
O=C(NN=C(c1ccccc1)c1ccccn1)c1ccccc1,-2,·,·,67*,77*,7
Cc1ccc(NS(=O)(=O)c2ccc(-c3cnc(C4CC4)o3)cc2)cc1,48,-2,-12,-3,21,9
COc1ccc(S(=O)(=O)Nc2ccc3c(c2)C(=O)N([C@H](C)CO)C[C@@H](C)[C@@H](CN(C)Cc2ccc(C(F)(F)F)cc2)OCCCC[C@H](C)O3)cc1,11,-2,4,·,105*,·
Cc1ccc(C2(c3ccc(C)cc3)CC2C(=O)Nc2ccc([N+](=O)[O-])cc2O)cc1 (centres undefined),·,·,9,74*,·,38
COc1ccc(NC(=O)Nc2cccc3c2O[C@H](CN(C)Cc2ccccc2)[C@@H](C)CN([C@H](C)CO)C3=O)cc1,-8,11,-12,·,·,·
Oc1ccc(N=Cc2ccc(-c3cccs3)s2)cc1,·,59*,-10,5,·,82*
O=C1C2C3C=CC(CC3)C2C(=O)N1c1ccccc1 (centres undefined),10,8,·,11,15,3
COc1ccc(-c2cnc3c(c2)C(=O)N([C@H](C)CO)C[C@H](C)[C@H](CN(C)C(=O)CN(C)C)O3)cc1,-14,-11,6,·,·,·
SMILES,EWS-Fli block,LGR2 inh,PGC1a acetyl inh,MITF TRPM1 inh,PAX8 reporter,EBV LMP1 NFkB
CCN1/C(=C/C=C/c2sc3ccccc3[n+]2CC)Sc2ccccc21,·,·,-2,99*,·,50*
C[C@@H]1CN([C@@H](C)CO)C(=O)Cc2cc(NC(=O)Nc3ccc(C(F)(F)F)cc3)ccc2O[C@H]1CN(C)Cc1ccccc1,14,1,·,·,68*,·
Cc1cc(C)c2c(=O)n3c(nc2c1)C(Cc1ccc(O)cc1)NC(=O)c1cc2ccccc2cc1-3 (centres undefined),27,12,1,·,72*,1
O=C(C[C@@H]1CC[C@H]2[C@@H](COC[C@@H](O)CN2Cc2nccs2)O1)NCc1ccc(Cl)cc1,-132,15,-9,·,-5,·
CCN1/C(=C/c2ccc3cc(C)ccc3[n+]2CC)Sc2cc(C)c(C)cc21,73*,14,27,69*,88*,11
CCCCCc1ccc(OCCCC[n+]2cccc(C)c2)c(CCCCC)c1,33,?,9,79*,94*,16
Cc1ccc(S(=O)(=O)Nc2ccc3c(c2)CC(=O)N([C@@H](C)CO)C[C@H](C)[C@@H](CN(C)C(=O)Nc2ccc(C(F)(F)F)cc2)O3)cc1,9,8,-11,·,88*,·
C[C@H]1CN([C@@H](C)CO)C(=O)c2cc(NC(=O)CCC(F)(F)F)ccc2O[C@@H]1CN(C)S(=O)(=O)c1cccs1,-6,-14,-3,·,·,·
COc1ccc2nc(SCC(=O)N3CC(=O)Nc4ccccc43)c(C#N)cc2c1,·,·,-1,-4,·,6
C=C1C(=O)O[C@H]2[C@H]1[C@H](OC(=O)/C(C)=C\C)C[C@]1(CO1)[C@@H]1[C@H](OC(C)=O)C=C(C)[C@]21O,-3,6,·,3,16,-7
C[C@@H]1CCCCO[C@@H](CN(C)C(=O)Nc2ccc3c(c2)OCO3)[C@@H](C)CN([C@@H](C)CO)C(=O)c2cc(NC(=O)C3CCCCC3)ccc2O1,-6,13,14,·,·,·
COCC(=O)N(C)C[C@H]1Oc2cc(C#CCC(C)C)ccc2S(=O)(=O)N([C@@H](C)CO)C[C@@H]1C,-1,4,-4,·,·,·
COc1ccc(-n2cc(-c3ccccc3)c3c(N4CCOCC4)ncnc32)cc1,20,28,5,9,64*,20
C[C@H](CO)N1C[C@H](C)[C@H](CN(C)S(=O)(=O)c2ccc(Cl)cc2)OCCCC[C@H](C)Oc2ccc(NS(=O)(=O)c3ccc(F)cc3)cc2C1=O,3,19,-4,·,81*,·
C/C(=N\NC(=O)c1ccccc1O)c1cccs1,28,52*,-5,24,33,34
CCNC(=O)C[C@H]1CC[C@@H]2[C@H](COC[C@H](O)CN2Cc2ccncc2)O1,1,-3,0,·,-22,·
CN(C)CCNC(=O)COc1ccc(C23CC4CC(CC(C4)C2)C3)cc1,31,5,·,70*,-12,-3
O=C(/C=C/c1cccs1)NC(=S)NNC(=O)c1ccccc1O,52*,14,-5,48,89*,-6
C[C@H](CO)N1C[C@H](C)[C@H](CN(C)Cc2ccc(C(F)(F)F)cc2)OCCCC[C@H](C)Oc2ccc(NC(=O)Nc3ccc(F)cc3)cc2C1=O,19,18,-29,·,52,·
C[C@@H]1CCCCO[C@@H](CN(C)C(=O)Nc2ccccc2)[C@H](C)CN([C@H](C)CO)C(=O)c2cc(NC(=O)Nc3ccc(C(F)(F)F)cc3)ccc2O1,6,-5,6,·,86*,·
O=C(Nc1ccccc1Cl)c1ccc(C(=O)Nc2ccccc2Cl)cc1,4,2,·,13,-15,85*
C[C@@H]1CCCCO[C@@H](CN(C)C(=O)Nc2ccc(C(F)(F)F)cc2)[C@H](C)CN([C@H](C)CO)C(=O)c2cc(NS(=O)(=O)c3ccccc3)ccc2O1,23,14,4,·,84*,·
O=C(N/N=C/c1sc(N2CCOCC2)nc1-c1ccccc1)c1cccc(S(=O)(=O)N2CCOCC2)c1,11,-4,-30,65*,50,30
C[C@@H]1CCCCO[C@@H](CN(C)Cc2ccncc2)[C@H](C)CN([C@H](C)CO)C(=O)c2cc(NC(=O)c3ccccc3)ccc2O1,1,9,-7,·,6,·
